High-throughput results: PubChem BioAssay, several laboratories
PRMT1 inh = PRMT1 methyltransferase inhibitors, primary screen, biochemical, fluorescence polarization; Protein arginine N-methyltransferase 1 (Homo sapiens), Q99873; recombinant PRMT1, activity-based probe fluorescence polarization; inhibition, % at 2.79 µM; 370,000 compounds, 1.3% hits;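 active = inhibition above about 21% made by adding two undisclosed values, limit read from the data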
ABHD5 PLIN5 PPI = ABHD5-PLIN5 interaction inhibitors, primary screen, cell lysate, split luciferase complementation, luminescence; Perilipin-5 (Homo sapiens) + 1-acylglycerol-3-phosphate O-acyltransferase ABHD5 (Homo …; AID 602281, 2012; Split G. princeps luciferase complementation, 4 h; 360,000 compounds, 0.78% hits; inhibition, % at 4 µM;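 active = inhibition above the mean inhibition across every tested compound plus 3 SD, cut at about 22% in these data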;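 note: 0% = DMSO only wells and the 100% control is not disclosed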
Target sequence (Q00G26 whole entry, looked up): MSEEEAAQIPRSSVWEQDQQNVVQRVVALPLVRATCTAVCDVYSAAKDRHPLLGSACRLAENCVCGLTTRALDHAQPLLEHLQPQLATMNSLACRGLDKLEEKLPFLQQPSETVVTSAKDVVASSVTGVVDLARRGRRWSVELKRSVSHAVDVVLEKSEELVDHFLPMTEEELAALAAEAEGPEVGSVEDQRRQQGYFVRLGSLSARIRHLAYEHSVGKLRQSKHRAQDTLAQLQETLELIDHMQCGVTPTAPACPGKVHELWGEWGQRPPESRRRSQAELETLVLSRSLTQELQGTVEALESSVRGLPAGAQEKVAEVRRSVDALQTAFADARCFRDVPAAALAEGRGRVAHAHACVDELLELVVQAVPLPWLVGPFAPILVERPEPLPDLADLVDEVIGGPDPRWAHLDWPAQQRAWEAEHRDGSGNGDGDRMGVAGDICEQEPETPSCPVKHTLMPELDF
Target sequence (Q8WTS1 whole entry, looked up): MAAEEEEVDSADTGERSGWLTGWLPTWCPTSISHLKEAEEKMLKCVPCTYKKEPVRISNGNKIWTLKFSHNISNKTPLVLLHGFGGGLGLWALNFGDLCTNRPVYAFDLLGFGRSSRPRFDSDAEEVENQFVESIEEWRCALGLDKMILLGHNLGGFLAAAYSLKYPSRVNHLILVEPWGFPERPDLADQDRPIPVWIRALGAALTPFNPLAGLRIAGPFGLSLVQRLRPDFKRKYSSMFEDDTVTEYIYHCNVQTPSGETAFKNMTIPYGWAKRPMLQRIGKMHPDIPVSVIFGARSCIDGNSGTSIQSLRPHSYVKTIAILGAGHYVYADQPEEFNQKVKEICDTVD
NOD2 RIPK2 PPI = NOD2-RIPK2 binding disruptors in cells, primary screen, fluorescence, CHO cells, BLA complementation; inhibition, % at 4.98 µM; CCF4 ratio; AID 624267, 2012; Receptor-interacting serine/threonine-protein kinase 2 (Homo sapiens), O43353; 360,000 compounds, 0.38% hits; in the data active = inhibition above about 21%;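 note: 0% = vehicle only and 100% = reference blocker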
TLR9-MyD88 block = inhibitors of TLR9-MyD88 association in cells, primary screen, cell-based, CHO, BLA complementation, fluorescence. Toll-like receptor 9 (Homo sapiens) + Myeloid differentiation primary response protein …. CCF4 FRET ratio. inhibition, % at 4.98 µM. 340,000 compounds, 0.21% hits;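 active = inhibition above the mean over all tested compounds plus 3 SD, cut at about 21% in these data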;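 note: 0% = DMSO only wells and 100% = clavulanate BLA inhibitor control wells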
Granule exo inh = LAMP-1 surface exposure blockers, TALL-104 cells – cell-based, flow cytometry, MLPCN library, primary screen | TALL-104 LAMP-1 surface exposure; cells stimulated with thapsigargin and PMA | inhibition, % at 10 µM | 360,000 compounds, 0.66% hits;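 active = inhibition above about 55%, limit read from the data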
TLR4-MyD88 BLA = inhibitors of TLR4-MyD88 association in cells, primary screen, cell-based, HeLa CL3-4, BLA complementation, FRET ratio | 200,000 compounds, 0.18% hits | inhibition, % at 8.4 µM | Toll-like receptor 4 (Homo sapiens) + Myeloid differentiation primary response protein … | HeLa CL3-4 TLR4/MyD88 BLA complementation | AID 861, 2007; in the data active = inhibition above about 25%;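 note: 0% = vehicle and 100% = reference inhibitor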
Exocytosis CP01 = inhibitors of lytic granule exocytosis, confirmation, TALL-104 cells, flow cytometry, Cherry Pick01; LAMP-1 externalization; stimulated with PMA plus thapsigargin; 1,500 compounds, 11% hits; AID 651954, 2012; shares compounds with Granule exo inh; inhibition, % at 10 µM; in the data active = inhibition above about 60%;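 note: 0% = stimulated vehicle wells and 100% = unstimulated wells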
* hit, by the source's call. A selection: hits, their analogues and other compounds. The true share with any hit is near 2.6%.

How did CCCn1nc2cc(C(=O)NCCc3ccc(C)cc3)ccc2c1OCC do in these assays?
PRMT1 inh: -1.8; ABHD5 PLIN5 PPI: -2.0; NOD2 RIPK2 PPI: 8.2; TLR9-MyD88 block: 5.5; Granule exo inh: -2.0; TLR4-MyD88 BLA: 1.7

Results for Cc1ccc(S(=O)(=O)Oc2ccc(/C=N/N=C3/NC(=O)C(CC(=O)O)S3)cc2)cc1[N+](=O)[O-] (stereo not given) ?
PRMT1 inh: 1.3; ABHD5 PLIN5 PPI: -4.0; NOD2 RIPK2 PPI: -0.5; TLR9-MyD88 block: -3.8; Granule exo inh: -13.8

What do the screens show for `Cc1ccc(OCc2nnc(SCC(=O)Nc3ccc4c(c3)OCO4)n2Cc2ccco2)cc1`?
PRMT1 inh: -0.6

How did CCCCOCCCNC(=O)C[C@H]1C[C@@]2(C(=O)OC)C(=C[C@H](COCc3ccccc3)O[C@@H]2C)N(CCC2=CCCCC2)C1=O do in these assays?
PRMT1 inh: 0.1

What do the screens show for `Cc1[nH]nc(N=CC2=C(O)CC(C)(C)CC2=O)c1-c1ccc(Cl)cc1`?
PRMT1 inh: 3.6; ABHD5 PLIN5 PPI: -3.8; NOD2 RIPK2 PPI: 2.7; TLR9-MyD88 block: -0.3; Granule exo inh: -3.3; TLR4-MyD88 BLA: 2.3

What do the screens show for `O=C(Nc1cccc([N+](=O)[O-])c1)c1cccc(C(=O)Nc2cccc([N+](=O)[O-])c2)c1`?
PRMT1 inh: -0.6; ABHD5 PLIN5 PPI: 0.9; NOD2 RIPK2 PPI: -3.0; TLR9-MyD88 block: -1.8; Granule exo inh: 5.2

Results for CCOC(=O)C1(CCOc2ccccc2)CCN(Cc2ccc(OC)cc2)CC1 ?
PRMT1 inh: -1.4; ABHD5 PLIN5 PPI: 1.3; NOD2 RIPK2 PPI: -6.9; TLR9-MyD88 block: -8.2; Granule exo inh: 80.4*; Exocytosis CP01: -3.1

Results for O=c1c(Cl)c2oc3ccccc3nc-2c2ccccc12 ?
ABHD5 PLIN5 PPI: 3.8; NOD2 RIPK2 PPI: 9.5; TLR9-MyD88 block: 9.0; Granule exo inh: 101.7*; TLR4-MyD88 BLA: -2.6; Exocytosis CP01: 77.0*

Results for CCCCc1nc(N2CCN(C(=O)c3ccco3)CC2)c(C#N)c2c1CCCC2 ?
PRMT1 inh: -5.4; ABHD5 PLIN5 PPI: 7.2; NOD2 RIPK2 PPI: 8.5; TLR9-MyD88 block: 10.6; Granule exo inh: 79.4*; Exocytosis CP01: 21.9

How did COc1cc(C(C)=O)ccc1OCCN1CCC(Cc2ccccc2)CC1 do in these assays?
PRMT1 inh: 3.4; ABHD5 PLIN5 PPI: 5.4; NOD2 RIPK2 PPI: -8.7; TLR9-MyD88 block: -4.1; Granule exo inh: 56.5*; TLR4-MyD88 BLA: -3.0; Exocytosis CP01: -12.9

Results for CCCCCCCN1CCC(=O)N([C@H](CO)CC(C)C)CC1 ?
PRMT1 inh: -3.8; ABHD5 PLIN5 PPI: -5.1; NOD2 RIPK2 PPI: 5.2; TLR9-MyD88 block: 3.2; Granule exo inh: 81.3*; Exocytosis CP01: -13.3

Results for CCCCc1c(O)nc(SCC(=O)c2ccccc2)n(-c2ccccc2C)c1=O ?
PRMT1 inh: 17.1; ABHD5 PLIN5 PPI: 7.1; NOD2 RIPK2 PPI: -0.2; TLR9-MyD88 block: -3.0; Granule exo inh: 2.0

Results for CN1CCCCC(NC(=O)c2cccs2)C1=O (stereo not given) ?
PRMT1 inh: 2.7

How did C=CCN=C1NC(c2cccc(Cl)c2)C(C(=O)OC)=C(C)N1C (stereo not given) do in these assays?
PRMT1 inh: -0.3

What do the screens show for `COc1ccccc1C(OC(=O)c1cccs1)C(=O)NCC1CCCO1` (stereo not given)?
PRMT1 inh: -0.9; ABHD5 PLIN5 PPI: -9.9; NOD2 RIPK2 PPI: -9.8; TLR9-MyD88 block: 1.4; Granule exo inh: 61.4*; TLR4-MyD88 BLA: 0.7; Exocytosis CP01: -11.6

What do the screens show for `CCN(CC)CCCNc1ccc(-c2nnc(-c3ccc(OCC(C)C)cc3)o2)cn1`?
PRMT1 inh: 0.5; ABHD5 PLIN5 PPI: 20.2; NOD2 RIPK2 PPI: -1.4; TLR9-MyD88 block: -2.6; Granule exo inh: 61.6*; Exocytosis CP01: 94.7*

What do the screens show for `O=C(CCN1CCN(c2ccccc2)CC1)c1ccc(Br)cc1`?
PRMT1 inh: 19.1; ABHD5 PLIN5 PPI: -5.8; NOD2 RIPK2 PPI: -7.7; TLR9-MyD88 block: 5.5; Granule exo inh: 56.1*; Exocytosis CP01: 11.8

How did COc1ccc(OCCOC(=O)c2nc3nccc(C)n3n2)cc1 do in these assays?
PRMT1 inh: 1.2; ABHD5 PLIN5 PPI: -4.0; NOD2 RIPK2 PPI: 8.4; TLR9-MyD88 block: 0.6; Granule exo inh: 58.0*; TLR4-MyD88 BLA: 13.7; Exocytosis CP01: -3.8

What do the screens show for `CC(C)Nc1nc(NCCOc2ccccc2Cl)c2sc(-c3ccccc3)cc2n1`?
PRMT1 inh: -3.9; ABHD5 PLIN5 PPI: 4.9; NOD2 RIPK2 PPI: -3.4; Granule exo inh: 58.1*; Exocytosis CP01: 36.8

What do the screens show for `COc1ccccc1CNS(=O)(=O)c1cc(CN2C(=O)c3cccnc3C2=O)ccc1OC`?
PRMT1 inh: 1.3; ABHD5 PLIN5 PPI: 2.2; NOD2 RIPK2 PPI: -5.6; TLR9-MyD88 block: 8.7; Granule exo inh: -2.1

How did O=C(Nc1cccc(O)c1)c1cccc(S(=O)(=O)N2CCCCCC2)c1 do in these assays?
PRMT1 inh: -1.4; ABHD5 PLIN5 PPI: -2.1; NOD2 RIPK2 PPI: 0.6; TLR9-MyD88 block: -11.4; Granule exo inh: 58.6*; Exocytosis CP01: -12.7

What do the screens show for `COc1ccc(COc2ccc3c(C)cc(=O)oc3c2)cc1`?
PRMT1 inh: 11.4; ABHD5 PLIN5 PPI: 6.8; NOD2 RIPK2 PPI: 7.0; TLR9-MyD88 block: -2.2; Granule exo inh: 75.0*; Exocytosis CP01: -4.3

What do the screens show for `COC1OC(COCc2ccccc2)C(N)C(OCc2ccccc2)C1OCc1ccccc1` (stereo not given)?
PRMT1 inh: -2.2; ABHD5 PLIN5 PPI: -3.6; NOD2 RIPK2 PPI: -3.3; TLR9-MyD88 block: -17.9; Granule exo inh: 8.1

How did COc1ccc(CNC(=O)CCN2C(=S)NC(C)(C)CC2C)cc1 (stereo not given) do in these assays?
PRMT1 inh: -3.4; ABHD5 PLIN5 PPI: -4.3; NOD2 RIPK2 PPI: 6.6; TLR9-MyD88 block: -4.1; Granule exo inh: 3.7; TLR4-MyD88 BLA: -11.2

What do the screens show for `CC(=O)NC(c1cccs1)c1cc(Cl)c2ccccc2c1O` (stereo not given)?
PRMT1 inh: 3.2; ABHD5 PLIN5 PPI: -2.5; NOD2 RIPK2 PPI: -4.6; TLR9-MyD88 block: 3.9; Granule exo inh: 72.6*; Exocytosis CP01: -12.4

How did CC(C)(C)S(=O)(=O)N1C[C@H]2C(=C(CCO)C[C@H]3C(=O)N(c4ccccc4)C(=O)[C@H]32)[C@@H]1CCO do in these assays?
PRMT1 inh: 1.1

What do the screens show for `CCOC(=O)c1c2ccc(OCC(=O)N/N=C/c3ccccc3C(F)(F)F)cc2n2ccccc12`?
TLR4-MyD88 BLA: -0.6

What do the screens show for `Cc1ccc(S(=O)(=O)c2cc3c(=O)n4ccccc4nc3n(C3CCCC3)c2=N)cc1`?
PRMT1 inh: 0.1; ABHD5 PLIN5 PPI: 1.7; NOD2 RIPK2 PPI: -8.2; TLR9-MyD88 block: 0.7; Granule exo inh: 88.0*; Exocytosis CP01: -14.7

Results for N#CC1=C(N)Oc2cc(N)ccc2C1c1cccc(Br)c1 (stereo not given) ?
PRMT1 inh: 4.5; ABHD5 PLIN5 PPI: -1.1; NOD2 RIPK2 PPI: -2.0; TLR9-MyD88 block: 2.6; Granule exo inh: 71.8*; Exocytosis CP01: -10.8
